Screening results from PubChem.
ssDAF12 agonist: activators of S. stercoralis DAF-12 nuclear receptor | HEK293 ssDAF-12/GRIP1 lit1-tk-luc reporter, luminescence; % of 3 µM dafachronic acid response | activation, % at 6.8 µM | hit rate 1% among 370,000;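 active means activation above the mean over all tested compounds plus 3 SD, cut at about 0.9% in these data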
hgDAF-12 ag: activates the H. glycines DAF-12 receptor ligand-binding domain; HEK293 GAL4-hgDAF12 UAS-luciferase reporter, agonist luminescence; normalized to butyrate control; activation, % at 6.8 µM; hit rate 1.8% among 370,000; AID 687014;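 active means activation above a cutoff set at the mean of all screened compounds plus 3 SD, cut at about 10% in these data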
hcDAF12 agonist: activates DAF-12 receptor from parasite H. contortus; HEK293 hcDAF-12 lit1-tk-luc reporter, luminescence; 0% DMSO, 100% Δ7-dafachronic acid; activation, % at 6.8 µM; hit rate 1.4% among 370,000; AID 652067;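 active means activation above the mean of all tested compounds plus 3 SD, cut at about 5.5% in these data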
esBAF inh: inhibitors of esBAF chromatin remodeling in mouse ES cells. reporter increase, % at 12.5 µM. Bmi1-luciferase knock-in reporter, 24 h; 100% = twice the neutral-well signal. hit rate 2% among 350,000. AID 602393; in the data active means activation above about 40%; inconclusive means no clear call, values can overlap the other calls;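 further: a rise in the Bmi1 reporter signal indicates esBAF inhibition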
DAX1 StAR inh: DAX1 (NR0B1) inhibition, primary screen; hit rate 1.1% among 370,000; HEK293T StAR-luciferase reporter, SF-1/DAX-1 repression relief; inhibition, % at 6.8 µM;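 active means inhibition above the mean over all tested compounds plus 3 SD, cut at about 3.6% in these data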;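 further: higher inhibition means more luminescence from relief of DAX-1 repression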
Wnt bcat act: Wnt/beta-catenin pathway activation. Wnt/beta-catenin reporter cell assay, activator, plate reader. activation, % at 9.35 µM. hit rate 1.2% among 300,000. AID 743398; in the data active means activation above about 30%, passing the limit was not always enough; inconclusive means no clear call, values can overlap the other calls
DAX1 inh confirm: confirmation of human DAX1 (NR0B1) inhibitors | HEK293T StAR-promoter luciferase reporter, SF-1/DAX-1 repression | shares compounds with DAX1 StAR inh | hit rate 87% among 2,400 | inhibition, % at 6.8 µM;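 active means inhibition above the average of every tested compound plus 3 SD, cut at about 3.8% in these data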;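 further: active compounds raise luminescence by relieving repression of the StAR reporter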
Target sequence (P51843 whole entry, looked up): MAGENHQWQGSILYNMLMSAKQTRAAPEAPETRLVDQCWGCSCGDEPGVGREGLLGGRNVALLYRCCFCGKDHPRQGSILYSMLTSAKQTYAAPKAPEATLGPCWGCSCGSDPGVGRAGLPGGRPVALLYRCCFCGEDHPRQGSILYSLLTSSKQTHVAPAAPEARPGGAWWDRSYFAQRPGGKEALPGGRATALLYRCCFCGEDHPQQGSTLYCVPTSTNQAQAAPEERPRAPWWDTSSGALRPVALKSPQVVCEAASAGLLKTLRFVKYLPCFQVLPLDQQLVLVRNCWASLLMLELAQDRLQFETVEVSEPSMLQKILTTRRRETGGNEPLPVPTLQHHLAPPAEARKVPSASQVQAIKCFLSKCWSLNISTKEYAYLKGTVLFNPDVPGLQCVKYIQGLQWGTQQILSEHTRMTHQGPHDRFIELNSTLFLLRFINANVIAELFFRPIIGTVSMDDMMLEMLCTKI
SF1 mutant ctr: nonselective inhibitor or artifact in SF-1 mutant DAX1 counter-screen | shares compounds with DAX1 StAR inh | HEK293 StAR-luciferase, SF-1 AF2 mutant, luminescence | inhibition, % at 6.8 µM | hit rate 78% among 2,400;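 active means inhibition above the mean of all tested compounds plus 3 SD, cut at about 3% in these data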
LXRb hcDAF ctr: counter-screen for hcDAF-12 agonists: agonists of human LXR-beta | shares compounds with hcDAF12 agonist | HEK293 Gal4-LXR tk-luc reporter, luminescence, 24 h; normalized: DMSO 0%, positive control 100% | activation, % at 6.8 µM | 3,400 tested, under 10 active | AID 743027;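 active means mean percent activation of the reporter above a cutoff set as the average over tested compounds plus their standard deviation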
hcDAF12 conf: hcDAF-12 agonism, confirmation assay | shares compounds with hcDAF12 agonist | HEK293 hcDAF-12 lit1-tk-luc reporter, luminescence; % of Δ7-dafachronic acid response | activation, % at 6.8 µM | hit rate 61% among 3,400 | AID 743032;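 active means mean activation across triplicate tests above the threshold derived from the earlier primary screen, cut at about 5.5% in these data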
hgDAF12 conf: confirmation of H. glycines DAF-12 agonists | shares compounds with hgDAF-12 ag | HEK293 GAL4-hgDAF12 luciferase reporter, agonist mode; percent of butyrate response | activation, % at 6.8 µM | hit rate 80% among 3,300 | AID 743050;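 active means mean activation over triplicate wells above the hit cutoff derived from the earlier primary screen, cut at about 11% in these data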
LXR ag 2: LXR-beta agonism as DAF-12 counter-screen; shares compounds with hgDAF-12 ag; HEK293 Gal4-LXR luciferase reporter, 24 h; activation, % at 6.8 µM; 3,300 tested, under 10 active;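 active means mean activation of the triplicate above a set limit carried over from the primary screen, none filed active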
Of the large screens only hits and unclear results are named; the others gave an inactive call (follow-up assays come after a bar, where shown). Sampled rows, rich in hits. Any-hit rate of the full collection: about 4.2%.

COC(=O)[C@@H]1[C@@H](CO)[C@@H]2Cn3c(ccc(-c4cccc(F)c4)c3=O)[C@H]1N2Cc1ccccc1	none (no result: ssDAF12 agonist, hgDAF-12 ag, hcDAF12 agonist, DAX1 StAR inh, Wnt bcat act)
c1ccc2oc(-c3ccc4c(c3)CNCc3cnnn3-4)cc2c1	esBAF inh 66, DAX1 StAR inh 5.0 | DAX1 inh confirm 7.0 | SF1 mutant ctr 4.6
CCCCn1c(=O)c(C(=O)Nc2ccccc2F)c(O)c2ccccc21	hcDAF12 agonist 7.0 | LXRb hcDAF ctr inactive | hcDAF12 conf 6.1
COC(=O)[C@H]1[C@H](CO)[C@H]2Cn3c(ccc(C4=CCCCC4)c3=O)[C@@H]1N2CCc1ccccc1	none (no result: ssDAF12 agonist, hgDAF-12 ag, hcDAF12 agonist, DAX1 StAR inh, Wnt bcat act)
Nc1ccccc1C(=O)OCCOc1ccccc1	hgDAF-12 ag 11, hcDAF12 agonist 9.3, DAX1 StAR inh 4.3 (no result: Wnt bcat act) | LXRb hcDAF ctr inactive | hcDAF12 conf 7.5
CNC(=O)Oc1ccc(-c2cn3cc(Cl)ccc3n2)cc1	ssDAF12 agonist 1.6, hgDAF-12 ag 14, hcDAF12 agonist 6.4, DAX1 StAR inh 6.1 (no result: esBAF inh, Wnt bcat act) | DAX1 inh confirm 9.8 | SF1 mutant ctr 3.5 | hgDAF12 conf 21 | LXR ag 2 inactive
Cc1ccc2c(c1)NP(=S)(Oc1ccccc1)N2 (stereo unspecified)	ssDAF12 agonist 1.0, hgDAF-12 ag 12, hcDAF12 agonist 7.5, DAX1 StAR inh 8.0 | DAX1 inh confirm 6.5 | SF1 mutant ctr 2.9 | LXRb hcDAF ctr inactive | hcDAF12 conf inactive
O=C1c2ccccc2-c2cccc3cccc1c23	esBAF inh inconclusive
C=CCOC(=O)c1ccccc1N	none
CC(C)C(NC(=O)C(C(C)C)N(C)C)C(=O)N(C)C(C(=O)N1CCCC1C(=O)N1CCCC1C(=O)NCc1ccccc1)C(C)C (stereo unspecified)	DAX1 StAR inh 5.4 (no result: esBAF inh) | DAX1 inh confirm 21 | SF1 mutant ctr inactive
CCCCn1c(=O)c(C(=O)Nc2ccsc2C(=O)OC)c(O)c2ccccc21	hcDAF12 agonist 7.2 (no result: esBAF inh) | LXRb hcDAF ctr inactive | hcDAF12 conf inactive
CC(=Nc1ccccc1N)c1c(O)n(C)c(=O)[nH]c1=O	ssDAF12 agonist 1.8, hcDAF12 agonist 7.7 | LXRb hcDAF ctr inactive | hcDAF12 conf inactive
COC(=O)[C@@H]1[C@@H](CO)[C@@H]2Cn3c(ccc(-c4cccnc4)c3=O)[C@H]1N2CCc1ccccc1	none (no result: ssDAF12 agonist, hgDAF-12 ag, hcDAF12 agonist, DAX1 StAR inh, Wnt bcat act)
O=C1c2ccccc2-c2cc3ccccc3cc21	hcDAF12 agonist 6.6, Wnt bcat act 46 (no result: esBAF inh) | LXRb hcDAF ctr inactive | hcDAF12 conf 7.1
N=C1c2ccccc2CN1NC(=O)c1ccccc1	none (no result: esBAF inh)
N=C1c2ccccc2CN1CC(=O)c1ccccc1	ssDAF12 agonist 2.6, hgDAF-12 ag 20, hcDAF12 agonist 23, DAX1 StAR inh 7.0 (no result: esBAF inh, Wnt bcat act) | DAX1 inh confirm 11 | SF1 mutant ctr 7.2 | LXRb hcDAF ctr inactive | hcDAF12 conf 7.3 | hgDAF12 conf 24 | LXR ag 2 inactive
O=c1[nH]c(=O)n(Cc2ccccc2)c(O)c1/C=C1\C=Nc2ccccc21	none (no result: esBAF inh)
Cc1ccccc1S(=O)(=O)N1[C@@H]2Cn3c(ccc(-c4cccnc4)c3=O)[C@H]1[C@@H](C(=O)O)[C@@H]2CO	none (no result: ssDAF12 agonist, hgDAF-12 ag, hcDAF12 agonist, DAX1 StAR inh, Wnt bcat act)
